Assay outcomes from PubChem BioAssay.
An excerpt weighted towards active compounds, which were near 3.5% of everything screened.
FBW7 activator: FBW7 E3 ligase activators, primary screen, biochemical, AlphaScreen, human | F-box/WD repeat-containing protein 7 (Homo sapiens), Q969H0 | AlphaScreen FBW7–phospho-cyclin E peptide binding, activator screen | normalized activity (activation), % at 26.1 µM | actives 0.13% (n = 650,000) | AID 1259310, 2017; in the data active means normalized activity above about 1.9%;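 further: purified mutant Fbw7 with reduced substrate affinity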
GPR151 ag: activators of human GPR151, primary screen, cell-based, PathHunter beta-arrestin, luminescence; G-protein coupled receptor 151 (Homo sapiens), Q8TDV0; PathHunter beta-arrestin GPR151 cells; activation, % at 11.2 µM; actives 1% (n = 650,000); AID 1508602, 2020; in the data active means activation above about 4.9%;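 further: 0% = median of compound wells and 100% = cells with positive control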
TEAD-YAP inh: TEAD-YAP interaction inhibition, primary screen, TEAD-YAP interaction inhibitor project, luminescence, HEK-TIYL cells; TEAD-Gal4/YAP UAS-luciferase luminescence; AID 1259422, 2018; actives 1.4% (n = 640,000); inhibition, % at 9.12 µM; in the data active means inhibition above about 32%;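 further: 0% = median of test compound wells and 100% = reference inhibitor wells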
MITF inh: MITF inhibitors, primary screen, biochemical, AlphaScreen, human; Microphthalmia-associated transcription factor (Homo sapiens), O75030; AlphaScreen MITF homodimerization, bead proximity signal; inhibition, % at 2.6 µM; actives 0.91% (n = 650,000); in the data active means inhibition above about 50%;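 further: 0% = vehicle wells with protein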
GPR151 confirm: GPR151 activators, triplicate retest, confirmation, cell-based, PathHunter beta-arrestin, luminescence | activation, % at 11.2 µM | shares compounds with GPR151 ag | GPR151 PathHunter beta-arrestin cells, 90 min; % of EA-reagent control over plate median | 6,700 tested, under 10 active;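 active means mean percent activation across replicates above the confirmation screen cutoff of 4.91%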
GPR119 ag: GPR119 activators in beta-arrestin cells, counter-screen for GPR151 activator project, cell-based, PathHunter beta-arrestin, luminescence, triplicate | actives 0.3% (n = 6,700) | activation, % at 11.2 µM | shares compounds with GPR151 ag | 90 min; 0 = compound-well median, 100 = enzyme-acceptor control | AID 1508611, 2020;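 active means mean percent activation in the counterscreen above 29.09%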;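 further: counterscreen on off-target GPR119 to flag nonselective hits from the GPR151 activator screen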
Target sequence (Q8TDV5 whole entry, looked up): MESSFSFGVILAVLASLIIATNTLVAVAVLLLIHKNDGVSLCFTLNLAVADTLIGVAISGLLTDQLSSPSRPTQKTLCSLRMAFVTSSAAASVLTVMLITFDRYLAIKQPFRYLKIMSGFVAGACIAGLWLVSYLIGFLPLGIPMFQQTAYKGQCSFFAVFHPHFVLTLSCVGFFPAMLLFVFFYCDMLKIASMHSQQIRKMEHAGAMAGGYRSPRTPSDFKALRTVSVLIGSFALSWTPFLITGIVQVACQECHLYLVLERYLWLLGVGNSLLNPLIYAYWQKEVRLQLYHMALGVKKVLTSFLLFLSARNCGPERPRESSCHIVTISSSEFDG
Active calls of the source: *; . = no result given.

SMILES	FBW7 activator	GPR151 ag	TEAD-YAP inh	MITF inh	GPR151 confirm	GPR119 ag
CCc1cccc(OCC(=O)Nc2ccccc2C(N)=O)c1	0	10*	-22	0	-1	7
O=C(NNC(=O)c1cc2ccccc2cc1O)Nc1cccc([N+](=O)[O-])c1	0	-2	-7	-5	.	.
COc1ccc(-c2cc(-c3ccccc3)nc(SC3CC(=O)N(c4ccc(C)cc4)C3=O)c2C#N)cc1 (configuration not stated)	0	-1	9	8	.	.
COc1ccc(CCNC(=O)c2cc(Cl)ccc2[N+](=O)[O-])cc1	0	5.1*	9	4	0	-8
CCOC(=O)c1ccc(NC(=O)/C(=C\c2ccc([N+](=O)[O-])cc2)NC(=O)c2ccco2)cc1	0	6.2*	2	2	0	5
O=[N+]([O-])/C(C(Cl)=C(Cl)Cl)=C(\N1CCCCCC1)n1cncn1	0	-1	-6	-22	.	.
Cc1cc([N+](=O)[O-])ccc1NC(=O)/C(C#N)=C/c1cccc([N+](=O)[O-])c1	0	0	4	9	.	.
O=C1CCCC2=C1C(c1ccc3c(c1)OCO3)C1=C(CCCC1=O)O2	0	0	-5	-18	.	.
COC(=O)c1ccc(Cn2cnc3c(nnn3-c3cc(C)cc(C)c3)c2=O)o1	0	5.0*	-3	-14	0	1
O=C(COc1ccc(Br)cc1Br)Nc1ncc(S(=O)(=O)c2ccc([N+](=O)[O-])cc2)s1	0	0	4	2	.	.
FC(F)(F)c1ccc(Cn2cnc3c(Nc4ccc(N5CCOCC5)cc4)nc(Cl)nc32)cc1	0	6.9*	4	-1	1	-2
CC(=O)N1CCc2cc(C(=O)CN3CC(C)CC(C)C3)ccc21 (configuration not stated)	0	6.2*	-1	12	-1	-14
COc1cc(NC(=O)c2nn3c(c2Cl)NC(c2ccccc2)CC3C(F)(F)F)cc([N+](=O)[O-])c1 (configuration not stated)	0	1	-10	-9	.	.
COC(=O)c1cccc(Nc2nc(C)cc(C)n2)c1	0	12*	-26	-5	0	-9
Cc1cccc(OCC(=O)Nc2cccc(C(=O)O)c2C)c1	0	6.0*	-10	-7	0	5
CSc1nc(N)nc(SCC(=O)c2ccccc2)c1C#N	0	0	-22	-9	.	.
Cc1csc(C(C#N)C2=NS(=O)(=O)c3ccccc32)n1 (configuration not stated)	0	0	-19	0	.	.
Cc1nnc(CN(C)Cc2cn[nH]c2-c2ccc(C)c(C)c2)o1	0	6.7*	-18	10	0	6
Cc1c(C#N)c(NC(=O)COC(=O)c2cc3ccccc3cc2O)n(Cc2ccco2)c1C	0	2	-2	4	.	.
O=C(CCCCCn1c(SCc2ccc(F)cc2)nc2ccsc2c1=O)NCCc1ccccc1	0	1	1	-11	.	.
COc1ccc(NC(=O)CCCCCn2c(SCC(=O)Nc3ccccc3OC)nc3ccsc3c2=O)cc1	0	-1	5	5	.	.
CCOc1ccc(-n2nc(C(=O)NCc3ccc(F)cc3)c3ccccc3c2=O)cc1	0	6.4*	0	1	0	1
O=C(CCc1nnc(C2(c3ccc(Cl)cc3)CCC2)o1)NCc1cccnc1	0	4.9*	-1	4	-1	-9
Cc1cc(C(=O)Nc2ccc(I)c(C)n2)ccc1[N+](=O)[O-]	0	0	-28	19	.	.
CCOC(=O)C1(CC2CCCCO2)CCN(CCCSC)CC1 (configuration not stated)	0	6.6*	-2	0	0	-9
FC(F)(F)c1ccc(-c2cnnc(N3CCCCCC3)n2)cc1	0	0	7	2	.	.
Cc1cccc(N2C(=O)NC(=O)/C(=C\c3ccc(N(C)C)c([N+](=O)[O-])c3)C2=O)c1	0	5.6*	-11	0	-1	-5
